Our source for the growth values is PubChem BioAssay (NCI).

The structures appear in SMILES notation. The panel holds about 83,000 compounds, 20% with a hit somewhere; the sample as a whole holds those more often.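 The endpoint reported here, percent growth, reads 100 for growth as untreated, 0 for no net growth and -100 for all cells dead.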 Unmarked numbers belong to inactive results. The source made the active and inactive calls. How the source made its calls: active means growth percent below 10; inactive means the rest.

Among the test systems are SR leukemia; RPMI-8226 leukemia; OVCAR-8 ovarian; OVCAR-5 ovarian; OVCAR-4 ovarian; SK-OV-3 ovarian; IGROV1 ovarian; OVCAR-3 ovarian; HS 578T breast; NCI/ADR-RES ovarian.
Assay in all cases: NCI-60 one-dose screen, 48 h (100 = growth as untreated, 0 = no growth, -100 = all killed)
Common to all, as to settings: 10 µM unless noted

On to `C#CCNC(=O)[C@]1(C)CC[C@]2(C)CC[C@@H]3C(=CC[C@H]4[C@@]3(C)CC[C@H]3C(C)(C)C(=O)CC[C@]43C)[C@@H]2C1`, for which the growth was 55.9% in the experiment on SR leukemia; 69.1% in the experiment on RPMI-8226 leukemia; 96.8% in the experiment with OVCAR-8 ovarian; 102% with OVCAR-5 ovarian; 91.4% in the experiment with OVCAR-4 ovarian; 92.1% in the experiment with SK-OV-3 ovarian. The growth was 60.1% with IGROV1 ovarian, 95.7% in the experiment with OVCAR-3 ovarian, 126% in the experiment on HS 578T breast and 94.2% in the experiment with NCI/ADR-RES ovarian.

Take `CCN(CC)CCn1c(=O)c2cc(OC)c(OC)cc2c2ccc3cc4c(cc3c21)OCO4`: the growth with SR leukemia was -14.9% (active); in the experiment on RPMI-8226 leukemia, 3.16% (active); in the experiment with OVCAR-8 ovarian, 53.2%; in the experiment on OVCAR-5 ovarian, 64.9%; with OVCAR-4 ovarian, 66.4%; with SK-OV-3 ovarian, 32.8%. Besides, the growth is 29% in the experiment on IGROV1 ovarian, 62.4% with OVCAR-3 ovarian, 64.3% in the experiment with HS 578T breast and 29.9% in the experiment on NCI/ADR-RES ovarian.

Consider `N#C/C(=C\c1ccc([N+](=O)[O-])s1)c1nc2cc(Cl)ccc2s1`, for which the growth in the experiment with SR leukemia is -0.613% (active); with RPMI-8226 leukemia, -13.4% (active); in the experiment on OVCAR-8 ovarian, 3.27% (active); in the experiment with OVCAR-5 ovarian, 63.6%; with OVCAR-4 ovarian it was 13.4%; in the experiment on SK-OV-3 ovarian, 65.1%. The growth was -16.2% (active) with IGROV1 ovarian, 20.9% in the experiment on OVCAR-3 ovarian, 77.6% in the experiment with HS 578T breast and -5.71% (active) in the experiment on NCI/ADR-RES ovarian.

With `C=C1C(=O)O[C@H]2[C@H]1CC/C(CNC(=O)/C=C/c1cccc(OC)c1)=C\CC[C@@]1(C)O[C@@H]21`, the growth in the experiment with SR leukemia was 8.06% (active); in the experiment on RPMI-8226 leukemia, 2.73% (active); in the experiment with OVCAR-8 ovarian it was 3.77% (active); with OVCAR-5 ovarian, 39.8%; in the experiment on OVCAR-4 ovarian, 19.4%; in the experiment on SK-OV-3 ovarian, 86%. Also, the growth is 20.6% with IGROV1 ovarian, -62.6% (active) in the experiment with OVCAR-3 ovarian, 73.1% in the experiment with HS 578T breast and 82.6% in the experiment with NCI/ADR-RES ovarian.

Regarding `N#Cc1c(NC(=O)NCc2ccccc2)sc2c1CCCC2`, the growth with SR leukemia was 23.3%; in the experiment on RPMI-8226 leukemia it was 17.7%; in the experiment on OVCAR-8 ovarian it was 26.8%; in the experiment with OVCAR-5 ovarian, 46%; in the experiment with OVCAR-4 ovarian, 48.4%; with SK-OV-3 ovarian it was 35.1%. In addition, the growth was 28.8% with IGROV1 ovarian, -15.7% (active) with OVCAR-3 ovarian, 9.64% (active) in the experiment on HS 578T breast and 11.1% in the experiment on NCI/ADR-RES ovarian.

As for `COc1ccc(/C=C(\C#N)n2nc3cccc(F)c3n2)cc1`, the growth with SR leukemia is 82.4%; in the experiment with RPMI-8226 leukemia, 102%; in the experiment on OVCAR-8 ovarian, 100%; in the experiment on OVCAR-5 ovarian, 108%; in the experiment with OVCAR-4 ovarian, 101%; with SK-OV-3 ovarian, 108%. Besides, the growth with IGROV1 ovarian was 96.8%; with OVCAR-3 ovarian it was 109%; in the experiment on HS 578T breast, 104%; with NCI/ADR-RES ovarian it was 104%.

As for `CC(=O)[C@@H]1CC[C@]2(C(N)=O)CC[C@]3(C)[C@H](CC[C@@H]4[C@@]5(C)CCCNC(C)(C)[C@@H]5CC[C@]43C)[C@@H]12`, the growth in the experiment with SR leukemia was 43.7%; in the experiment with RPMI-8226 leukemia it was 61.7%; in the experiment with OVCAR-8 ovarian, 98%; in the experiment with OVCAR-5 ovarian it was 91.5%; in the experiment on OVCAR-4 ovarian it was 84.6%; in the experiment on SK-OV-3 ovarian it was 108%. The growth in the experiment on IGROV1 ovarian is 93.6%; in the experiment on OVCAR-3 ovarian it was 89.3%; in the experiment with HS 578T breast, 84.4%; in the experiment with NCI/ADR-RES ovarian, 90.6%.

Turning to `O=S(=O)(NCCNc1nccc(-c2c(-c3cccc(F)c3)nc3sccn23)n1)c1ccccc1`, the growth was 29.3% in the experiment on SR leukemia; 43.5% with RPMI-8226 leukemia; 33.9% in the experiment with OVCAR-8 ovarian; 79.6% in the experiment on OVCAR-5 ovarian; 40% in the experiment on OVCAR-4 ovarian; 57.2% in the experiment on SK-OV-3 ovarian. For the same compound, the growth was 4.9% (active) with IGROV1 ovarian, 58.9% in the experiment on OVCAR-3 ovarian, 55.5% with HS 578T breast and 46.3% in the experiment with NCI/ADR-RES ovarian.

Turning to `COc1cc2cc(CN3CCN(c4nccc(-c5ccc6ccccc6c5)n4)CC3)c(=O)[nH]c2cc1OC`, the growth in the experiment with SR leukemia is -23.1% (active); in the experiment with RPMI-8226 leukemia, 61.2%; with OVCAR-8 ovarian, 28.9%; with OVCAR-5 ovarian, 102%; in the experiment on OVCAR-4 ovarian it was 53.4%; in the experiment with SK-OV-3 ovarian, 99.6%. Also, the growth in the experiment on IGROV1 ovarian was 92%; in the experiment with OVCAR-3 ovarian, 39%; in the experiment with HS 578T breast it was 95.4%; in the experiment on NCI/ADR-RES ovarian it was 85.9%.

In the case of `COc1ccc2c(c1)oc1c(C)c3c(c(C)c12)C(=O)N(CCN1CCOCC1)C3=O`, the growth with SR leukemia is 85.8%; with RPMI-8226 leukemia, 92.2%; with OVCAR-8 ovarian it was 92%; with OVCAR-5 ovarian it was 92.6%; in the experiment on OVCAR-4 ovarian, 103%; with SK-OV-3 ovarian, 114%. The growth in the experiment with IGROV1 ovarian was 91.4%; with OVCAR-3 ovarian, 106%; in the experiment on HS 578T breast, 102%; in the experiment on NCI/ADR-RES ovarian it was 104%.

Take `O=C(/C=C(O)/C=C/c1ccc(SC(F)(F)F)cc1)/C=C/c1ccc(SC(F)(F)F)cc1`: the growth in the experiment on SR leukemia was 40.8%; in the experiment with RPMI-8226 leukemia, 38.9%; in the experiment on OVCAR-8 ovarian it was 96%; in the experiment with OVCAR-5 ovarian, 118%; in the experiment on OVCAR-4 ovarian, 97.3%; in the experiment on SK-OV-3 ovarian it was 119%. Also, the growth in the experiment with IGROV1 ovarian was 80.6%; with OVCAR-3 ovarian, 88%; in the experiment on HS 578T breast, 98.2%; in the experiment with NCI/ADR-RES ovarian, 104%.

On to `NCCCCCCNc1cc(-c2cccc(OC(F)(F)F)c2)nc2ccc(N3CCCC3)cc12`, for which the growth is -24.7% (active) in the experiment with SR leukemia; -37.8% (active) in the experiment with RPMI-8226 leukemia; 2.63% (active) in the experiment on OVCAR-8 ovarian; 12.6% in the experiment with OVCAR-5 ovarian; -39.8% (active) with OVCAR-4 ovarian; 93.6% in the experiment on SK-OV-3 ovarian. In addition, the growth in the experiment on IGROV1 ovarian was -55.6% (active); in the experiment with OVCAR-3 ovarian, -82.4% (active); in the experiment on HS 578T breast, -54% (active); with NCI/ADR-RES ovarian, 5.01% (active).

Take `CC(=O)c1ccc(NS(=O)(=O)c2cccc(C(=O)Nc3ccc(Br)cc3)c2)cc1`: the growth with SR leukemia is 87.8% [25 µM]; in the experiment with RPMI-8226 leukemia it was 22% [25 µM]; in the experiment on OVCAR-8 ovarian it was 67.3% [25 µM]; in the experiment with OVCAR-5 ovarian, 89.2% [25 µM]; in the experiment with OVCAR-4 ovarian, 63.6% [25 µM]; with SK-OV-3 ovarian, 66.5% [25 µM]. Also, the growth in the experiment on IGROV1 ovarian was 73.7% [25 µM]; in the experiment on OVCAR-3 ovarian, 70.9% [25 µM]; in the experiment on HS 578T breast it was 79.7% [25 µM]; in the experiment on NCI/ADR-RES ovarian, 48% [25 µM].
